Measurements taken from PubChem BioAssay (NCI).
Compounds without any hit were thinned out: in the full panel of roughly 79,000, 15% have a hit. A number with no mark means an inactive call. Activity calls are given as the source filed them. No stated cut-off is given here; in the data, active means growth inhibition above about 70%; inactive means the rest.

Key:
[1] = NCI Yeast Anticancer Drug Screen. Data for the rad50 strain (AID 155);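 further: 0% = growth of vehicle-only cultures of the same strain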; details: S. cerevisiae rad50 strain growth inhibition, stronger effect = higher value
Summary of the method: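 Readout: growth inhibition relative to vehicle-treated cultures. Compound exposure was carried out in a genetically defined yeast strain deficient in DNA damage repair.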

[2] = NCI Yeast Anticancer Drug Screen. Data for the mec2-1 strain (AID 157); details: S. cerevisiae mec2-1 strain, stronger effect = higher value
Summary of the method: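 Readout is yeast growth inhibition, normalised to vehicle-treated controls, in the mec2-1 strain exposed to compound.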

[3] = NCI Yeast Anticancer Drug Screen. Data for the sgs1 mgt1 strain (AID 161);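 further: 0% = growth of cultures given vehicle only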; details: S. cerevisiae sgs1 mgt1 strain, stronger effect = higher value
Summary of the method: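 Percent growth inhibition was derived by comparing compound-exposed mutant yeast with vehicle-exposed cultures. The strain carries alterations in DNA damage repair.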

[4] = NCI Yeast Anticancer Drug Screen. Data for the cln2 rad14 strain (AID 165);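 further: 0% = growth equal to vehicle treated cultures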; details: S. cerevisiae cln2 rad14 strain, stronger effect = higher value
Summary of the method: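 Relative to vehicle controls, growth inhibition of compound-treated cln2 rad14 yeast was recorded.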

[5] = NCI Yeast Anticancer Drug Screen. Data for the bub3 strain (AID 167); details: S. cerevisiae bub3 mutant strain, stronger effect = higher value
Summary of the method: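 Readout: yeast growth inhibition, expressed relative to vehicle-only wells. The test organism is a mutant strain from a panel with lesions in DNA repair or checkpoint genes.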

[6] = NCI Yeast Anticancer Drug Screen. Data for the mlh1 rad18 strain (AID 175); details: S. cerevisiae mlh1 rad18 strain growth inhibition, stronger effect = higher value
Summary of the method: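 Test agents were incubated with a yeast strain of defined genotype (DNA damage repair defect). Inhibition of growth was derived by comparison with vehicle-exposed cultures.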

[7] = at 5.0 µM (retest, dose inferred, filed as 0.5)
[8] = at 50.0 µM (retest, dose inferred, filed as 5.0)

SMILES | growth inhibition [1, 7] [%] | growth inhibition [1, 8] | growth inhibition ([1]; at 50.0 µM) | growth inhibition [2, 7] [%] | growth inhibition [2, 8] | growth inhibition ([2]; at 50.0 µM) | growth inhibition [3, 7] [%] | growth inhibition [3, 8] | growth inhibition ([3]; at 50.0 µM) | growth inhibition [4, 7] [%] | growth inhibition [4, 8] | growth inhibition ([4]; at 50.0 µM) | growth inhibition [5, 7] [%] | growth inhibition [5, 8] | growth inhibition ([5]; at 50.0 µM) | growth inhibition [6, 7] [%] | growth inhibition [6, 8] | growth inhibition ([6]; at 50.0 µM)
O=C(O)c1ccccc1C(c1ccccc1)c1ccccc1 | 15 | 62% | 44.4% | -8 | 44% | 65.2% | 26 | 71% (active) | 85.8% (active) | 13 | 84% (active) | 74.3% (active) | 25 | 79% (active) | 75.3% (active) | 6 | 84% (active) | 67%
c1ccc(CN2CCC3(CC2)SSC2(CCN(Cc4ccccc4)CC2)S3)cc1 | 3 | 16% | 53.7% | 2 | 23% | 23.4% | 22 | 67% | 61.2% | 4 | 8% | 68.3% | 5 | 43% | 27.1% | 6 | 32% | 52%
Fc1ccc(CSC(=S)Nc2cccc(C(F)(F)F)c2)cc1 | 10 | 99% (active) | 99.6% (active) | 9 | 100% (active) | 99.8% (active) | 12 | 100% (active) | 99.7% (active) | 3 | 99% (active) | 99.5% (active) | -2 | 100% (active) | 99.7% (active) | 7 | 99% (active) | 99.5% (active)
CC1=C(C)C1[N+](=O)[O-] | 45 | 94% (active) | 78% (active) | 35 | 97% (active) | 79.8% (active) | 44 | 98% (active) | 69% | 25 | 68% | 24.4% | 49 | 97% (active) | 65.7% | 64 | 95% (active) | 62.9%
Cc1nc(C)c(C(=O)NNC(=O)C[N+](C)(C)C)cc1C(=O)NNC(=O)C[N+](C)(C)C | 66 | 8% | -23.2% | 18 | 7% | -8.4% | -36 | -29% | 5.8% | -2 | -4% | 7.2% | -20 | 8% | -15.2% | 17 | 14% | -25.4%
CCCCC(=O)c1nc(N(CC2CCCCC2)C(=O)NC)sc1N | -3 | 11% | 1.8% | -4 | 35% | -13.4% | -1 | 57% | 7.75% | -1 | 7% | 44.2% | -3 | 33% | 6.3% | -3 | 12% | 16.8%
N#CC1Sc2ccccc2N1C(=O)Oc1ccccc1 (configuration not stated) | 3 | 98% (active) | 98.8% (active) | 0 | 98% (active) | 98.7% (active) | 5 | 98% (active) | 98.8% (active) | 3 | 97% (active) | 98.2% (active) | 15 | 98% (active) | 99.1% (active) | 5 | 98% (active) | 98.8% (active)
Cc1cc2c(cc1C)C(=O)OC2=O | 1 | 14% | 72% (active) | -1 | -1% | 45.5% | 2 | 1% | 36.3% | 1 | -1% | 31.6% | -3 | 5% | 83.5% (active) | -2 | 5% | 41.5%
CN1C(=O)OC(C)(c2ccccc2)C1=O (configuration not stated) | -3 | 4% | -14.7% | -2 | -3% | -1.1% | -2 | 0% | -13.6% | 2 | -1% | 78% (active) | 2 | -7% | -11.8% | 0 | 8% | -2.55%
COc1ccc(C(=O)C2Cc3c(ccc4ccccc34)OC2=O)cc1 (configuration not stated) | 4 | 1% | 2.05% | -2 | -11% | -1.25% | -3 | 2% | -7.8% | 7 | 1% | 20.1% | -1 | -2% | -30.4% | -5 | -5% | -11.3%
c1ccc(SSc2ccccn2)nc1 | 17 | 99% (active) | 96.5% (active) | 69 | 99% (active) | 99.7% (active) | 49 | 99% (active) | 53.1% | 0 | 99% (active) | 99.5% (active) | 50 | 99% (active) | 99.5% (active) | 62 | 99% (active) | 99.5% (active)
NCC(=O)N/N=C/c1ccc([N+](=O)[O-])o1 | 10 | 24% | 5.1% | 4 | 17% | 44.3% | 0 | 15% | 73.2% (active) | -1 | 5% | 27.6% | 2 | 11% | 37.2% | 8 | 30% | 20.4%
COc1cc2c[n+](C)c3c4ccccc4ccc3c2cc1OC (tested in a mixture with another compound) | 27 | 87% (active) | 38% | 24 | 54% | 8.85% | 24 | 90% (active) | 7.1% | 21 | 69% | 9.7% | 27 | 81% (active) | 17.9% | 35 | 77% (active) | -18.6%
CCCCCCCC/C=C\CCCCCCCC(=O)NCCN(C)C | -1 | 99% (active) | 99.3% (active) | 5 | 100% (active) | 99.4% (active) | 33 | 99% (active) | 99.5% (active) | 2 | 99% (active) | 68.2% | 2 | 99% (active) | 97.2% (active) | 22 | 99% (active) | 99.5% (active)
CC#CC#C/C=C1/C=CC(=O)O1 | 2 | 80% (active) | 27.4% | 3 | 66% | 33.5% | 1 | 62% | 42.2% | -1 | 26% | -16.8% | 3 | 59% | 13.5% | 0 | 84% (active) | 75% (active)
O=C(OC1C2CCC2C2CC21)c1ccc([N+](=O)[O-])cc1[N+](=O)[O-] (configuration not stated) | 26 | 95% (active) | 36% | 14 | 99% (active) | 37.5% | 24 | 98% (active) | 59.1% | 6 | 99% (active) | 39.5% | -5 | 93% (active) | 37.2% | 25 | 98% (active) | 62.9%
Cc1cccc2c1NC(c1c(C)[nH]c3ccccc13)C2 (configuration not stated) | 1 | 10% | 28.8% | -1 | 5% | 25.3% | -4 | 8% | 27.2% | 0 | -2% | 30.4% | -3 | 17% | 30.1% | -3 | -22% | 67.2%
C=CS(=O)(=O)Cc1ccc(Cl)cc1 | -126 | 91% (active) | 98.6% (active) | -31 | 91% (active) | 97.2% (active) | -33 | 91% (active) | 94.2% (active) | -42 | 84% (active) | 93.9% (active) | -48 | 94% (active) | 97% (active) | -108 | 95% (active) | 97.4% (active)
C=CCOc1cc(NC(=S)c2sccc2C)ccc1Cl | 3 | 88% (active) | 81.5% (active) | -5 | 89% (active) | 87.2% (active) | -9 | 88% (active) | 85% (active) | 2 | 89% (active) | 80.2% (active) | 28 | 94% (active) | 81.3% (active) | 3 | 91% (active) | 81.9% (active)
